The values that follow come from PubChem BioAssay.

The inhibition is the change of the read-out against control, counted positive when it falls.

Assay [1] can be described thus: yeast TOR pathway RPL19A-GFP modulators, primary screen, cell-based, S. cerevisiae, multiplex flow cytometry (AID 1862; in the data active means percent of DMSO control GFP below about 86%;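 further: lower values mimic rapamycin by blocking the RPL19A rise seen in DMSO cells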). As to conditions: S. cerevisiae RPL19A-GFP strain, flow cytometry fluorescence, 3 h; at 10 µM; stronger effect = lower value. (In general: A flow cytometer gives signals particle by particle.)
Assay [2] is described as follows: modulators of MEP2-GFP levels in yeast, primary screen, S. cerevisiae, multiplex flow cytometry (AID 1867;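 active means GFP response, as percent of the DMSO control, above the screen-wide mean plus 3 SD, about 139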;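 further: median GFP channel fluorescence of barcode-gated MEP2-GFP cells measured by flow cytometry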). The note with it: S. cerevisiae MEP2-GFP strain, 3 h, at 10 µM, stronger effect = higher value, 100% means same as DMSO wells.
Assay [3] in a line: modulators of CIT2-GFP expression in yeast, primary screen, S. cerevisiae, GFP fusion, multiplex flow cytometry (AID 1870;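 active means percent response above a set limit, the screen-wide mean plus 3 SD, cut at about 130% in these data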;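 further: barcoded CIT2-GFP strain pooled with four other GFP strains with rapamycin as positive control; median GFP fluorescence per well over plate mean of DMSO wells so 100% = DMSO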). The note with it: 3 h, at 10 µM, stronger effect = higher value.
Assay [4] in a line: modulators of LAP4-GFP expression in yeast, primary screen, S. cerevisiae, multiplex flow cytometry (AID 1873). The note with it: 3 h, at 10 µM, stronger effect = higher value.
Assay [5] in a line: modulators of AGP1-GFP expression in yeast TOR pathway, primary screen, cell-based, multiplex flow cytometry, S. cerevisiae (AID 1887;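 active means GFP signal above the screen-wide mean plus 3 SD, that is over about 124.5% of the solvent control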;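 further: AGP1-GFP fusion strain of S. cerevisiae within a five-strain barcoded multiplex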). As to conditions: 3 h, at 10 µM, stronger effect = higher value.
Assay [6] is described as follows: inhibitors of CD8+ T cell-vesicle binding, pilot screen, LFA-1/ICAM-1 modulator project, MLPCN validation set, flow cytometry (AID 2523;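 active means response below a set limit, under 55% cells CD8-positive and vesicle-bound, and CD8 cells' 90th-percentile brightness under 279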;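 on vesicle binding response: mean PE anti-B7-1 fluorescence of CD8+ cells relative to row control; 100% = QL9-loaded vesicles with DMSO vehicle in the same plate row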). The note with it: 2C mouse CD8+ T cells, at 7 µM, stronger effect = lower value; double positive events: measured here: CD8+/vesicle+ event percentage.
The target in assay [7] is Integrin beta-1 (Homo sapiens) + Integrin alpha-4 (Homo sapiens) (UniProt P13612+P05556). Description: inhibition of HUTS-21 binding to VLA-4, pilot screen, VLA-4 allosteric modulator project, U937 cells, HUTS-21 mAb, flow cytometry, validation set (AID 2674;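 active means inhibition above 50%, about 3 SD of the validation set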;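 further: antibody binding induced by the VLA-4 ligand LDV present at three times its Kd; 0% = LDV ligand with antibody and no compound and 100% = antibody without LDV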). As to conditions: HUTS-21 LIBS mAb binding, at 6.7 µM, stronger effect = higher value, binding induced by LDV ligand.
Chain of Integrin beta-1 (Homo sapiens) + Integrin alpha-4 (Homo sapiens) (P05556 whole entry, looked up): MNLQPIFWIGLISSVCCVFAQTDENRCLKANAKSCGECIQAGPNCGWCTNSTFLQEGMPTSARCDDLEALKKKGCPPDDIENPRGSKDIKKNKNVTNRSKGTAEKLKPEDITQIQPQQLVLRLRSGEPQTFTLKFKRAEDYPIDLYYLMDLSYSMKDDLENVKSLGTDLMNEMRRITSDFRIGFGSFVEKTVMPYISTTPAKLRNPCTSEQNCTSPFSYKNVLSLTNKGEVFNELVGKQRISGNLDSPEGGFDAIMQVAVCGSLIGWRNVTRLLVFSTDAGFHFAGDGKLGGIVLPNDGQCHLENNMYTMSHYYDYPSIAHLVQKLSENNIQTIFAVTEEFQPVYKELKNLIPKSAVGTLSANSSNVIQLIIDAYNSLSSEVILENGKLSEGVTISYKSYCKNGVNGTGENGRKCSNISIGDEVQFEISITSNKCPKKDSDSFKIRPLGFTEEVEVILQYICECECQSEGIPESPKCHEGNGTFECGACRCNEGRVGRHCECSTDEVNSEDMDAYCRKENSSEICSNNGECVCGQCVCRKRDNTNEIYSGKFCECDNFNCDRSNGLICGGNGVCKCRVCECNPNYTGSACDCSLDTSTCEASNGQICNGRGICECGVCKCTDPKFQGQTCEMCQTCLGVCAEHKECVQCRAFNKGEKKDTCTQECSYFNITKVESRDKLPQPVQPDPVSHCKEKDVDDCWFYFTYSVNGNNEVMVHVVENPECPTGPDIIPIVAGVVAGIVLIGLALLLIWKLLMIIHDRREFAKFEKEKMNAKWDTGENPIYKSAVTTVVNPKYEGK
Chain of Integrin beta-1 (Homo sapiens) + Integrin alpha-4 (Homo sapiens) (P13612 whole entry, looked up): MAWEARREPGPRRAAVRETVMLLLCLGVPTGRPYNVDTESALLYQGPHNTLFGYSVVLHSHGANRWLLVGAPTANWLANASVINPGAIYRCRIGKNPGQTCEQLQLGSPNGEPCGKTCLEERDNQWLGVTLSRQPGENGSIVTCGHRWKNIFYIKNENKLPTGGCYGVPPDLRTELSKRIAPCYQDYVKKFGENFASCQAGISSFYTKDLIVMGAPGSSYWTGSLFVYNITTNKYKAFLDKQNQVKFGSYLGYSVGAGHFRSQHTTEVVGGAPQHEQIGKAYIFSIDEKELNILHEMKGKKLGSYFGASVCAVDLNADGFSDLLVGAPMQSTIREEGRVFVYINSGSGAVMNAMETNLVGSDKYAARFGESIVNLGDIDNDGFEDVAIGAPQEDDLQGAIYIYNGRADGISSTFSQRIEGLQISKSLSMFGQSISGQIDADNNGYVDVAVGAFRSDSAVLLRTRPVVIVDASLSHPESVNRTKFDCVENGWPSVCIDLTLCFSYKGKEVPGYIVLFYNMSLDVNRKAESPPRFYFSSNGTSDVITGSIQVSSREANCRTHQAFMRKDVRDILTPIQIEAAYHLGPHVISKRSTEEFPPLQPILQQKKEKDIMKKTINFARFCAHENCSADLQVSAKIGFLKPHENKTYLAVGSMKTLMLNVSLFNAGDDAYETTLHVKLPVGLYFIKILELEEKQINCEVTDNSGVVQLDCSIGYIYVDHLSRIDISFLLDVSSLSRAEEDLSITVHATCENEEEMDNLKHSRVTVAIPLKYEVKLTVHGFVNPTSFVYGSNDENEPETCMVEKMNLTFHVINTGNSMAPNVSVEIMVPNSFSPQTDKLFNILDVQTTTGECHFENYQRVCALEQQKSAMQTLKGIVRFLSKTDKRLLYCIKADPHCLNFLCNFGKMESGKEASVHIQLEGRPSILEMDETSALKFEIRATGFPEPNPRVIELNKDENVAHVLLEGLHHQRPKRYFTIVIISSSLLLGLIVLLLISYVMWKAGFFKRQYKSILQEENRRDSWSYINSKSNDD
Assay [8] can be described thus: superoxide lowering in aged yeast cells, pilot screen, validation compound set (AID 2706;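 active means superoxide response below 65% of plate, a cut near 3 SD across the whole screen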;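 further: yeast exposed to compound for one week at 30 degrees C before staining; 100% = mean of all compound wells on the same plate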). The note with it: S. cerevisiae aging, superoxide DHE fluorescence; at 10 µM; stronger effect = lower value.
In assay [9] the target is Beta-adrenergic receptor kinase 1 (Homo sapiens) (UniProt P25098). Nature of the assay: GRK2 binders displacing RNA aptamer, biochemical, validation, human GRK2, bead flow cytometry (AID 488806;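 active means aptamer binding inhibition above 30%, about 3 SD of noise from non-fluorescent compounds; inactive means inhibition at or below 30%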). As to conditions: bead-bound GRK2, FAM-aptamer displacement, at 10 µM, stronger effect = higher value.
Chain of Beta-adrenergic receptor kinase 1 (Homo sapiens) (P25098 whole entry, looked up): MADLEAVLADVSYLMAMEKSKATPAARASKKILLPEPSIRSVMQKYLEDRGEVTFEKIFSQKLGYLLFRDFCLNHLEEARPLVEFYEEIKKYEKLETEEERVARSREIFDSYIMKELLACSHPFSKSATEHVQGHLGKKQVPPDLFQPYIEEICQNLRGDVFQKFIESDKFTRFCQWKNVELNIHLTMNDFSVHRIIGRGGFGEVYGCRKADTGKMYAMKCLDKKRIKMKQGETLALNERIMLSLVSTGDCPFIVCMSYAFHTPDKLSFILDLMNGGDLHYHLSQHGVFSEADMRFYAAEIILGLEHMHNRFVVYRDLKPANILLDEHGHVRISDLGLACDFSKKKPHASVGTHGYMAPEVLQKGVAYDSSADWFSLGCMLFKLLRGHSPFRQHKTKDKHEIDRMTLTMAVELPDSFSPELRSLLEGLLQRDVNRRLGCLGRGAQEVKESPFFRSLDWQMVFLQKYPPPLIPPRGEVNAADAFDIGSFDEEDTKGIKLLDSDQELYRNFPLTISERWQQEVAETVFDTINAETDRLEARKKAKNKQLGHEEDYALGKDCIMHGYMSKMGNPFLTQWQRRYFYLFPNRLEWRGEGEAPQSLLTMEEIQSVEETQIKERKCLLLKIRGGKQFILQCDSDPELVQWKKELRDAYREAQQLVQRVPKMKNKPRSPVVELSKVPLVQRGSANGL
Assay [10] deals with Beta-2 adrenergic receptor (Homo sapiens) (UniProt P07550). Description: beta2AR agonists driving receptor internalization, pilot screen, cell-based, FAP fluorogen, flow cytometry, validation set (AID 504459;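 active means percent response above 42, roughly 3 SD of non-fluorescent test compounds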;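 further: agonist-driven loss of surface beta2AR via internalization measured by FAP dye flow cytometry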). The note with it: Am2.2-beta2AR cells, FAP surface receptor flow cytometry; at 10 µM; stronger effect = higher value.
Chain of Beta-2 adrenergic receptor (Homo sapiens) (P07550 whole entry, looked up): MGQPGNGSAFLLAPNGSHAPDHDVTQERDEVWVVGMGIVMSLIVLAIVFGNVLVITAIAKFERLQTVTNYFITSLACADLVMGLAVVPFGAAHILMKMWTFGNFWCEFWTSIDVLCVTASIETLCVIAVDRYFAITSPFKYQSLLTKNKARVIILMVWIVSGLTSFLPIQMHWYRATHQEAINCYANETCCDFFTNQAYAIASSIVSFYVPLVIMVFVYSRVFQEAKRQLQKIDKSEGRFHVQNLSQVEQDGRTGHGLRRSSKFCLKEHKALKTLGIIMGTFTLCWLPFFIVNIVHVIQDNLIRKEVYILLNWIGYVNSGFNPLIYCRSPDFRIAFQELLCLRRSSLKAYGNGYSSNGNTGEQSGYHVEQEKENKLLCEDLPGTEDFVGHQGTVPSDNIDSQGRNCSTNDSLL
Assay [11] addresses AP-2 complex subunit beta (Homo sapiens) (UniProt P63010). Nature of the assay: inhibitors of arrestin peptide binding to AP2, pilot screen, biochemical, validation set, GST-AP2 beads, flow cytometry (AID 504541;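 active means inhibition above 54%, about 3 SD of non-fluorescent compounds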;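 further: AP2 carries R879A mutation and is captured from E. coli lysate; bead-bound FITC arrestin peptide fluorescence measuring arrestin peptide binding to AP2; 0% = DMSO wells and 100% = excess unlabeled arrestin peptide control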). As to conditions: FITC arrestin peptide, at 10 µM, stronger effect = higher value, AP2 beta2 appendage fragment, R879A mutant.
Assay [12] is described as follows: yeast V-ATPase proton transport modulators, S. cerevisiae, pHLuorin, HTS validation (AID 504600; in the data active means response above about 15%;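 further: plate controls were DMSO for no effect and reference compound for full effect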). The note with it: S. cerevisiae pHLuorin cytosolic pH, at 10 µM, stronger effect = higher value.
The subject of assay [13] is anti-desmoglein-3 scFv antibody binding to human DSG3. Description: inhibitors of anti-DSG3 scFv binding to DSG3, pilot screen, biochemical, validation compound set, bead-based, flow cytometry (AID 588368;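 active means binding below the plate cutoff, the plate median minus 3 SD, with a reading above zero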;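 further: signal is the median channel fluorescence of bead-bound GFP antibody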). The note with it: Protein G beads, DSG3-Fc, scFv-GFP binding, at 10 µM, stronger effect = lower value.
Assay [14] is described as follows: inhibitors of fungal efflux pumps CDR1, CDR2, MDR1, pilot screen, validation compound set, multiplex, phenotypic (AID 588506;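 active means efflux inhibition above 0.42, the validation set average plus 4 SD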;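 further: Nile Red retained in cells so higher fluorescence means more efflux inhibition; 0 = negative control wells and 1 = enniatin B 25 µM full block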). As to conditions: S. cerevisiae pump-expressing triplex, Nile Red efflux flow cytometry; at 10 µM; stronger effect = higher value; the pumps come from Candida albicans.
The target of assay [15] is ATP-binding cassette sub-family B member 6 (Homo sapiens) (UniProt Q9NP58). Description: ABCB6 transporter inhibitors, pilot screen, K562-ABCB6 cells, flow cytometry, validation set (AID 588550;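 active means inhibition above the screen-wide mean plus 3 SD, about 51%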;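 further: 0% = DMSO wells and 100% = benzethonium chloride 70 µM positive control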). The note with it: K562-ABCB6 porphyrin accumulation, 1 h, at 10 µM, stronger effect = higher value.
Chain of ATP-binding cassette sub-family B member 6 (Homo sapiens) (Q9NP58 whole entry, looked up): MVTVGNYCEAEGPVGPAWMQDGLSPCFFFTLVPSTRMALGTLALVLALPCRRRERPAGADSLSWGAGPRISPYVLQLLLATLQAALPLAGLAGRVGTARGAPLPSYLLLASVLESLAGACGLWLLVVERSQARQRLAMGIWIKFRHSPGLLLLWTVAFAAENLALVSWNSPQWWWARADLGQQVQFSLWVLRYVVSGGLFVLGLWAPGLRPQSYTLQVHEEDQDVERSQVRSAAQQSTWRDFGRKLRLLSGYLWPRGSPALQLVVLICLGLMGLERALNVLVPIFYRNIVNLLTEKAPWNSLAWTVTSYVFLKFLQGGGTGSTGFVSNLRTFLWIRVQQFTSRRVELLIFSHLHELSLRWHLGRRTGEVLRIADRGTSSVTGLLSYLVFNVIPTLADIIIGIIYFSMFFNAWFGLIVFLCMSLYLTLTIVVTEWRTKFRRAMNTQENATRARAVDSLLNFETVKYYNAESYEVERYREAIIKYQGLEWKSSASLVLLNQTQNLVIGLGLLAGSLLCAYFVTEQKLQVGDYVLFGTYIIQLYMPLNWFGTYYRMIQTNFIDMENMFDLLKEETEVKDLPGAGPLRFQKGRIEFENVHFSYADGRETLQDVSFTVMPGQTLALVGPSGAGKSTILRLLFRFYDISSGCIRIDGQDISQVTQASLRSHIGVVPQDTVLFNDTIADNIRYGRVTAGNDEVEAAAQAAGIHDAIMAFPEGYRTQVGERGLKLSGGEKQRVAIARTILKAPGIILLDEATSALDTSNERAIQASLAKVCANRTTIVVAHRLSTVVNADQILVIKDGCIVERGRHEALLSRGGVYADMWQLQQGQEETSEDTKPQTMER
A short description of assay [16]: promoters of myeloid differentiation in arrested cells, primary screen, cell-based, GFP/MAC1 double positive, flow cytometry, validation set (AID 588685;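 active means differentiation response of at least 50%, scaled between solvent and reference control, from cells with both markers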;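 further: compound exposure lasts four days before antibody staining and flow analysis; 0% = DMSO wells and 100% = 5 µM fulvestrant positive control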). As to conditions: ER-HoxA9 marrow cells, stronger effect = higher value, normalized: vehicle 0, fulvestrant 100.

Results filed as inconclusive are left out. Activity calls are given as the source filed them.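 How the source made its calls, unless noted: active means GFP signal, as percent of the solvent control, above the screen mean plus 3 SD, about 149; inconclusive means no reading because the compound's own fluorescence upset strain identification; inactive means the rest.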

Chain of AP-2 complex subunit beta (Homo sapiens) (P63010 whole entry, looked up, the tested form may be a part, one chain of several): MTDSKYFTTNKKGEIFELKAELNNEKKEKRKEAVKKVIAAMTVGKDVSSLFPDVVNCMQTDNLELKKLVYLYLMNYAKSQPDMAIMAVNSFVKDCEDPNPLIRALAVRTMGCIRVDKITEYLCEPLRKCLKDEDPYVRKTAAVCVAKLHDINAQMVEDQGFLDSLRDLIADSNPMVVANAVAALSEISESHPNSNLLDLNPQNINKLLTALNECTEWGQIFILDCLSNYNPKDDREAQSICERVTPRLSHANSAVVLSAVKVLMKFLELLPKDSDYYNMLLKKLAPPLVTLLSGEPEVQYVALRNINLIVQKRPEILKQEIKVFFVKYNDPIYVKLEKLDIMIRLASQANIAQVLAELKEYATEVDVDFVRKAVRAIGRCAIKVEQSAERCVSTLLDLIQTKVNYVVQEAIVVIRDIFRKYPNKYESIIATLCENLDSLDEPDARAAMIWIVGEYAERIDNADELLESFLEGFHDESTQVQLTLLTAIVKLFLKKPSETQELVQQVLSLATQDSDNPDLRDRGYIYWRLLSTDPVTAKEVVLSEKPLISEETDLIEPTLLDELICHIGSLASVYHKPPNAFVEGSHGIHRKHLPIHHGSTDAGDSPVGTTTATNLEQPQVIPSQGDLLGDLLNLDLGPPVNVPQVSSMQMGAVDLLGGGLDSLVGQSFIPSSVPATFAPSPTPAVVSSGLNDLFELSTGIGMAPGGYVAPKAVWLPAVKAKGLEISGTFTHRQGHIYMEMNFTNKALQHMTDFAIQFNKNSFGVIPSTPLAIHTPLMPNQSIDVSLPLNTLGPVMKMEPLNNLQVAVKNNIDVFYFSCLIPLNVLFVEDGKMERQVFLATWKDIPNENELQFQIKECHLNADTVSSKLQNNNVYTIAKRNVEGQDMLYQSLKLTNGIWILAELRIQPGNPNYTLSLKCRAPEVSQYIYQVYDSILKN

On to `CC(C)(C)NCC(O)COc1ccccc1C(=O)CCc1ccccc1` (stereo not given), for which the percent of DMSO control GFP in [1] is 101% (inactive). For the same compound, the GFP response vs DMSO in [2] was 101% (inactive); in [4], 108% (inactive). Moreover, the percent response of DMSO control in assay [3] was 96.4% (inactive). Moreover, the GFP response, % of DMSO in [5] is 122% (inactive). Also, the double positive events in assay [6] worked out at 60.4%. In addition, the vesicle binding response in assay [6] was 196% (inactive). Moreover, the inhibition in [7] is 44% (inactive); in assay [11], -9.53% (inactive); in assay [15], 8% (inactive). Moreover, in [8], the superoxide response (% of plate) was 129% (inactive). In addition, the aptamer binding inhibition in assay [9] is -1% (inactive). The response in assay [10] is -37.6% (inactive); in [12], -4.49% (inactive). In [13], the binding (% of control) is 104% (inactive). Further, in assay [14], the efflux inhibition (fraction of control) is 0.04 (inactive). For the same compound, the differentiation response in assay [16] is 46.2% (inactive).
`CCOC(=O)[C@H]1O[C@@H]1C(=O)N[C@@H](CC(C)C)C(=O)NCCC(C)C`: the percent of DMSO control GFP in assay [1] was 91.1% (inactive). In addition, the figures for the GFP response vs DMSO in [2] and in assay [4] were 135% (inactive) and 82.5% (inactive), respectively. The percent response of DMSO control in assay [3] is 97.9% (inactive). In [5], the GFP response, % of DMSO is 91.7% (inactive). The double positive events in assay [6] amounted to 55.3%. Moreover, in [6], the vesicle binding response was 224% (inactive). Besides, the inhibition in [7] was 6.46% (inactive); in assay [11] it was -3.19% (inactive); in [15] it was 7% (inactive). The superoxide response (% of plate) in assay [8] is 97% (inactive). The aptamer binding inhibition in [9] is 3% (inactive). Moreover, the response in [10] was -8.75% (inactive); in assay [12], 6.36% (inactive). Besides, the binding (% of control) in assay [13] is 106% (inactive). Moreover, in assay [14], the efflux inhibition (fraction of control) is 0.05 (inactive). For the same compound, the differentiation response in assay [16] is 0.82% (inactive).
With `CC(C)=CCC(C)(C)/C=N/NC(N)=O`, the percent of DMSO control GFP in assay [1] is 101% (inactive). Besides, the GFP response vs DMSO in [2] was 102% (inactive); in assay [4], 109% (inactive). Moreover, the percent response of DMSO control in assay [3] was 98.3% (inactive). The GFP response, % of DMSO in assay [5] is 111% (inactive). Further, in [6], the double positive events was determined as 59.7%. In addition, in assay [6], the vesicle binding response was 464% (inactive). For the same compound, the results for the inhibition in assay [7], in [11] and in [15] were 14.2% (inactive), -2.34% (inactive) and 4% (inactive), respectively. Moreover, in [8], the superoxide response (% of plate) was 97.9% (inactive). In addition, the aptamer binding inhibition in assay [9] was 4% (inactive). In addition, the response in assay [10] was -21.9% (inactive); in assay [12], 1.02% (inactive). Also, in [13], the binding (% of control) is 100% (inactive). The efflux inhibition (fraction of control) in [14] was 0 (inactive). In addition, the differentiation response in [16] was 5.85% (inactive).
Take `COc1cc(C(=O)CCN2CCC(c3ccccc3)C2)cc(OC)c1OC` (stereo not given): the percent of DMSO control GFP in assay [1] was 108% (inactive). For the same compound, the GFP response vs DMSO is 97.7% (inactive) in assay [2] and 95.9% (inactive) in assay [4]. The percent response of DMSO control in assay [3] was 110% (inactive). Also, the GFP response, % of DMSO in assay [5] is 105% (inactive). In assay [6], the double positive events was found to be 57.9%. Besides, the vesicle binding response in assay [6] was 131% (inactive). Moreover, the inhibition in assay [7] is 1.59% (inactive); in assay [11], 4.79% (inactive); in [15], 0% (inactive). For the same compound, in assay [8], the superoxide response (% of plate) is 117% (inactive). Besides, the aptamer binding inhibition in assay [9] was 2% (inactive). In addition, the response was 2% (inactive) in assay [10] and -0.17% (inactive) in assay [12]. Moreover, in assay [13], the binding (% of control) was 100% (inactive). For the same compound, in assay [14], the efflux inhibition (fraction of control) was 0.1 (inactive). For the same compound, the differentiation response in [16] was -10.4% (inactive).
On to `Cc1ccc2c(c1C)NC(C(=O)O)C1CC=CC21` (stereo not given), for which the percent of DMSO control GFP in assay [1] was 102% (inactive). The values for the GFP response vs DMSO in assay [2] and in assay [4] were 97.4% (inactive) and 73.5% (inactive), respectively. For the same compound, in [3], the percent response of DMSO control is 105% (inactive). Further, the GFP response, % of DMSO in [5] was 88.5% (inactive). In assay [6], this compound displayed a double positive events of 60.4%. The vesicle binding response in assay [6] is 121% (inactive). In addition, the inhibition in assay [7] is -70% (inactive); in [11], 11% (inactive); in assay [15] it was -4% (inactive). For the same compound, the superoxide response (% of plate) in assay [8] was 101% (inactive). In addition, in [9], the aptamer binding inhibition was 34% (active). Besides, the response in assay [10] is 62.2% (active); in assay [12], 2.2% (inactive). For the same compound, in assay [13], the binding (% of control) was 96.8% (inactive). In [14], the efflux inhibition (fraction of control) is 0.15 (inactive). Further, in assay [16], the differentiation response was -4% (inactive).
